Screening data from PubChem.
Sampled rows, rich in hits. Any-hit rate of the full collection: about 4.9%.
tim23-1 inh = growth inhibitors of tim23-1 mutant yeast, primary screen, luminescence, uHTS; S. cerevisiae tim23-1 growth, BacTiter-Glo luminescence, 24 h; inhibition, % at 20 µM; 1.3% of 330,000 active; AID 463212, 2010;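 active = growth inhibition of the mutant yeast at or above 50%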;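 also: temperature-sensitive mutant grown at 25 °C; plate controls were DMSO-treated mutant yeast for no effect and medium wells lacking yeast for full effect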
TIM10 inh = growth inhibitors of isogenic TIM10 control yeast, primary screen, counter-screen for tim10-1 yeast inhibitor project, luminescence, uHTS. S. cerevisiae TIM10 strain growth, BacTiter-Glo luminescence, 24 h. inhibition, % at 10 µM. 1.4% of 330,000 active;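 active = inhibition of 40% or more at the single tested concentration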;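 also: wild-type TIM10 isogenic control strain grown at permissive 25 °C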
SKKanGAS inh = S. pyogenes SKKanGAS growth inhibitors in kanamycin, primary screen, streptokinase expression inhibitor project, SKKanGAS strain, BacTiter-Glo luminescence; 6 h; inhibition, % at 7.5 µM; 1.3% of 300,000 active; AID 1662, 2009;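 active = mean replicate score, as percent of positive control median, at least 50; inconclusive = mean below 50 but one replicate at or above 50; inactive = mean and every replicate below 50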;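 also: strain carries kanamycin resistance gene driven by streptokinase promoter and grows in 40 µg/ml kanamycin; loss of luminescence reflects streptokinase promoter inhibition or plain growth inhibition; 0% = median of DMSO wells and 100% = positive control at its reference dose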
tim10-1 inh = growth inhibitors of tim10-1 mutant yeast, primary screen, luminescence, uHTS; S. cerevisiae tim10-1 ts strain growth, BacTiter-Glo, 24 h; inhibition, % at 20 µM; 2.2% of 330,000 active; AID 463190, 2010;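 active = inhibition of at least 40%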;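 also: mutant grown at 25 °C; 0% = DMSO wells with yeast and 100% = wells holding no yeast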
NLRP3 yeast inh = NALP3 inflammasome inhibitors in reconstituted yeast, primary screen, luminescence, uHTS; Yeast reconstituted NLRP3/ASC/caspase-1, beta-gal luminescence, 24 h; inhibition, % at 10 µM; 0.39% of 330,000 active; AID 2825, 2010;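 active = inhibition of 50% or more; inactive = inhibition below 50%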;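 also: plate controls were induced DMSO wells for no effect and uninduced yeast grown without galactose for full effect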
NALP1 yeast inh = NALP1 inflammasome inhibitors in reconstituted yeast, colorimetric, S. cerevisiae, triplicate retest; S. cerevisiae NALP1/ASC/caspase-1 growth, X-gal OD620, 72 h; inhibition, % at 10 µM; 0.61% of 280,000 active; in the data active = inhibition mostly above about 24%, no sharp cut-off; inactive = mostly below about 32%
tim10-1 conf = growth inhibitors of tim10-1 mutant yeast, confirmation, single concentration, luminescence, S. cerevisiae. S. cerevisiae tim10-1 ts strain growth, BacTiter-Glo, 24 h. shares compounds with tim10-1 inh. AID 463213, 2010. inhibition, % at 20 µM. 56% of 7,400 active;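 active = inhibition of yeast growth at or above a set limit in either of two repeat tests at 20 µM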;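 also: tim10-1 mutant grown at permissive 25 °C to find synthetic lethal compounds; 0% = DMSO yeast wells and 100% = medium wells without yeast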
tim10 confirm = growth inhibitors of wild-type TIM10 yeast, confirmation, counter-screen for tim10-1 synthetic lethality project, single concentration, luminescence, S. cerevisiae. 63% of 4,600 active. AID 463215, 2010. S. cerevisiae tim10 strain growth, BacTiter-Glo luminescence, 24 h. shares compounds with TIM10 inh. inhibition, % at 10 µM;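 active = inhibition of yeast growth at or above a set limit in either of two replicates at 10 µM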;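 also: this counterscreen used the strain with wild-type TIM10; 0% = yeast with DMSO and 100% = medium wells lacking yeast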
tim23-1 confirm = tim23-1 mutant yeast growth inhibitors, confirmation, luminescence, single concentration. AID 463218, 2010. S. cerevisiae tim23-1 growth, BacTiter-Glo luminescence, 24 h. shares compounds with tim23-1 inh. inhibition, % at 20 µM. 83% of 4,400 active;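 active = inhibition above about 39% in either of two replicate wells at 20 µM, limit read from the data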;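 also: temperature-sensitive tim23-1 mutant grown at 25 °C; 0% = DMSO wells with yeast and 100% = medium wells without yeast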
Starred values were filed as active, the others as inactive; ? = inconclusive; . = no result given.

SMILES | tim23-1 inh | TIM10 inh | SKKanGAS inh | tim10-1 inh | NLRP3 yeast inh | NALP1 yeast inh | tim10-1 conf | tim23-1 confirm | others
CCCn1nc2cc(C(=O)N(CC)c3ccc(OC)cc3)ccc2c1OCC | 12.8 | -4.2 | -0.5 | 2.4 | 1.3 | 1.0 | . | .
Cc1csc2nc(O)c(C(=O)NC3CCCCCC3)c(=O)n12 | 65.5* | 30.0 | 22.7 | 41.5* | 41.9 | . | 15.6 | 50.9*
O=C(NC(=S)Nc1ccccc1N1CCOCC1)c1ccccc1F | 57.2* | 38.9 | 20.6 | 51.8* | 10.4 | 18.7 | 43.5* | 55.2*
Cc1ccccc1S(=O)(=O)N(CC(O)CN1C(=O)NC(C)(C)C1=O)c1ccccc1 (stereo not given) | 18.8 | 4.1 | -1.1 | 3.1 | -32.6 | -5.7 | . | .
COc1ccc(-c2cc(C(=O)O)c3ccccc3n2)c(OC)c1 | -4.0 | 6.2 | 2.4 | -4.7 | 10.8 | 1.6 | . | .
CCc1noc(C)c1C(=O)N1CCN(S(=O)(=O)c2ccc(Br)cc2Cl)CC1 | 15.7 | 11.2 | -3.3 | 13.9 | 10.0 | . | . | .
CCNc1nc(CN2CCCCC2)nc2scc(-c3ccccc3)c12 | -12.1 | 13.7 | -17.1 | 7.7 | 0.3 | 10.9 | . | .
N#C/C(N=Nc1ccccc1O)=N\Nc1ccccc1O | 82.4* | 13.5 | 36.3 | 65.3* | 28.0 | . | 60.3* | 65.5*
NC(=O)c1cc(Cc2ccccc2)sc1NC(=O)c1ccco1 | 59.7* | 40.4* | -7.2 | 49.9* | 6.5 | -4.5 | 48.3* | 73.1* | tim10 confirm=28.5
CCOc1cccc(/C=C(\C#N)C(=O)NC2CC2)c1 | 76.8* | 50.7* | -2.8 | 41.8* | 8.4 | . | 51.0* | 62.2* | tim10 confirm=51.0*
Cc1cc(Cl)ccc1N=c1ssnc1Cl | 59.5* | 39.7 | 2.6 | 52.4* | 16.3 | 34.1 | 55.1* | 77.4*
Cc1cccc(NS(=O)(=O)c2ccc(-c3cnc(C4CC4)o3)cc2)c1C | 68.9* | 19.0 | 4.4 | 58.5* | 23.5 | -21.7 | 51.6* | 51.7*
C=CCNC(=O)C(=O)Nc1cc2c3c(c1)CCC(=O)N3CCC2 | -2.2 | -5.2 | -0.3 | 21.0 | 15.7 | 12.8 | . | .
O=C(NN1CCOCC1)c1cc(-c2cccs2)nc2ccccc12 | 3.4 | 9.8 | 1.5 | 27.8 | 0.2 | 10.9 | . | .
CCOC(=O)C1CCN(C(=O)c2ccc(OCC(=O)Nc3cccc(C(F)(F)F)c3)cc2)CC1 | 54.2* | 54.1* | 28.7 | 56.3* | 2.2 | 17.6 | 56.3* | 53.4* | tim10 confirm=53.4*
O=c1c2ccccc2nc(/C=C/c2ccc([N+](=O)[O-])o2)n1CCCO | -15.7 | 58.8* | 49.9* | 86.2* | 16.8 | -4.5 | 83.0* | . | tim10 confirm=22.3
CC1CCCN(S(=O)(=O)c2ccc(C(=O)Nc3nnc(C4CC4)o3)cc2)C1 (stereo not given) | 52.7* | 29.3 | ? | 45.7* | 6.8 | 2.1 | 19.4 | 34.0
CCOc1ccc(NC(=O)CN(C)C(=O)CSCc2ccc(C)cc2)cc1OCC | 9.5 | 1.6 | -1.9 | 7.7 | -8.6 | . | . | .
COc1ccc(Nc2nc(N)c([N+](=O)[O-])c(NCCO)n2)cc1 | 17.7 | 16.5 | 0.6 | 9.1 | 10.5 | . | . | .
N#C/C(=C/c1ccccc1[N+](=O)[O-])C(=O)NCc1ccco1 | 60.0* | 59.9* | 19.2 | 52.0* | -4.2 | 33.7 | 44.9* | 54.5* | tim10 confirm=-24.6
c1ccc2c(c1)nc(N1CCOCC1)c1c3ccccc3[nH]c21 | 44.1 | 49.0* | 9.5 | 40.3* | 24.8 | 15.6 | 20.6 | . | tim10 confirm=61.0*
